# Bioassay records from PubChem BioAssay.
# In the library only some 7.4% were active in any assay of this set; here they are far more common.
# ELG1 genotoxic: induces genotoxicity in HEK293T cells with luciferase-tagged ELG1; HEK293T ELG1-luciferase reporter, luminescence, 16 h; 330,000 tested, 1.3% active; Potency, µM (top dose mostly 46 µM), inactives show at the highest dose activity change, positive = activation, hits mostly activators; note: % of control where 0% means no effect; nearly all actives have a fitted effect of over 60% in size
#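 Step 1: seed 2,000 HEK293T ELG1-luciferase cells per well. Step 2: add compound or DMSO, incubate 16 hr at 37 °C. Step 3: ONE-Glo, 30 min at room temperature, read luminescence.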
# Luc counter: Kinase-Glo luciferase inhibition (counter-screen); Q27757; Kinase-Glo luciferase, ATP luminescence, 8 min; Potency, µM (top dose mostly 38.3 µM), for inactives: at the highest dose activity change, negative = inhibition, most hits filed as inhibitors; 200,000 tested, 0.28% active; AID 1379; note: % is set by controls: 0 for no effect and ±100 for the full control effect; nearly all actives have a fitted effect of over 60% in size
#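 Compound is pinned into ATP-containing buffer (10 uM ATP, imidazole pH 7.2, 7 mM MgCl2). Kinase-Glo luciferase reagent is then added. Light output is recorded following an 8-min room-temperature incubation.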
# FLuc modulator: firefly luciferase modulation, counter-screen for miR-21 project; 360,000 tested, 6.9% active; Potency, µM (highest dose often 57.5 µM), inactives show at the highest dose activity change, negative = inhibition, actives largely listed as inhibitors; AID 588342; purified FLuc, Km substrates, luminescence inhibition;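 note: plate controls were vehicle for no effect and reference inhibitor for full effect; nearly all actives have a fitted effect of over 55% in size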
# Target sequence (P08659 whole entry, looked up): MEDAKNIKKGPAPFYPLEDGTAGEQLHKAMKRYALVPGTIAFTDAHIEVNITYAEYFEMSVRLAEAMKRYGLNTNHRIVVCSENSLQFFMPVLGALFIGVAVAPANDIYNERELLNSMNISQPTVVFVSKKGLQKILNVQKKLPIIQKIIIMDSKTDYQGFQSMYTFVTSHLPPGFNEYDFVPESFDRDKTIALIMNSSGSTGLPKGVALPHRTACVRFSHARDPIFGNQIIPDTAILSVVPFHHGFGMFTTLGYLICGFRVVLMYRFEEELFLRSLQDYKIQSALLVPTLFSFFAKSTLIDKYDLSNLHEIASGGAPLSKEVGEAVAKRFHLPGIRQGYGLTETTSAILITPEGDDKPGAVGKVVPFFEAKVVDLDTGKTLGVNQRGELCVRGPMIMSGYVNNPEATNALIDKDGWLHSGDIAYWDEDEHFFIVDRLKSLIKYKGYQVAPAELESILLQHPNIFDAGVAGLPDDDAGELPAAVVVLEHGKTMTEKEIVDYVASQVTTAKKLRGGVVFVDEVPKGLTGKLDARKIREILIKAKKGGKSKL
#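 Purified P. pyralis luciferase (10nM final) with 10uM D-luciferin and 10uM ATP (Km levels) in 50mM Tris acetate pH 7.5, 10mM Mg acetate, 0.01% Tween-20, 0.05% BSA; qHTS 6-point titration, ~60 µM downward; luminescence read.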
# SMN2 splice up: increases expression of the SMN2 splice variant; AID 1458; HEK293 SMN2-luciferase splicing reporter, luminescence, 30-36 h; 210,000 tested, 2.8% active; Potency, µM (titrated, usually from 46.1 µM), without a hit: at the highest dose activity change, positive = activation, actives largely listed as activators; note: % of control where 0% means no effect; nearly all actives have a fitted effect of over 55% in size
#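 HEK293 cells carry an SMN2 […]–luciferase reporter in which exon 7 inclusion puts luciferase in frame. Cells were plated 10-12 h before compound addition, then incubated 30-36 h at 37C. ONE-Glo luminescence was read; sodium butyrate at 4.5 mM final served as control.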
# NPC1 prom act: activators of NPC1 promoter. 320,000 tested, 2.4% active. Huh7 NPC1 promoter luciferase reporter, 24 h. Potency, µM (series often up to 9.22 µM), for inactives: at the top dose activation, hits mostly activators. AID 485313; note: % of control where 0% means no effect; nearly all actives have a fitted effect of over 60% in size
#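 Luminescence read-out of NPC1 promoter-driven luciferase in stably transfected Huh7 cells; compounds delivered in DMSO and left 24 h at 37C, 5% CO2, qHTS titration format.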
# Rab9 promoter act: activates the Rab9 promoter; Huh7 Rab9 promoter-luciferase reporter, luminescence, 24 h; AID 485297; 320,000 tested, 2.8% active; Potency, µM (series often up to 9.22 µM), without a hit: top-dose activation, negative = inhibition, usual class: activators; note: % of control where 0% means no effect; nearly all actives have a fitted effect of over 60% in size
#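 Huh7 cells stably carrying a Rab9 promoter-luciferase reporter, 1500 cells per well in OP-MEM I with 10% FBS, treated with compound 24 hours at 37C. Luciferase activity read by luminescence after 10 minutes with Amplite reagent.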
# Numbers without * were called inactive; u = inconclusive; x = not tested or not shown; [ ] = remark or other dose. Calls come from the whole dose curve; as a rule, active = well fitted curve in the direction sought with a large enough effect; inconclusive = small, poorly fitted or top-dose-only effect, or another doubt; inactive = no such curve, though single readings can be large; an effect the other way counts as inactive or inconclusive. Potency is the fitted concentration of half-maximal effect.
SMILES,ELG1 genotoxic,Luc counter,FLuc modulator,SMN2 splice up,NPC1 prom act,Rab9 promoter act
C=CCOc1c(Cl)cc(CNCCCN2CCOCC2)cc1OC,0%,x,0%,x,1%,4%
Cc1noc(C)c1S(=O)(=O)N(CC(=O)NCc1ccccc1Cl)c1ccc(C(C)C)cc1,x,x,3%,-9%,x,x
CCOC(=O)COc1ccc(C)cc1C(=O)c1ccn2nc(-c3ccc(F)cc3)cc2n1,x,x,5%,-6%,x,x
COc1cc(CN2CCCCC2)cc2cc(C(=O)O)c(=O)oc12,x,-6%[7.66 µM],x,-8%[9.22 µM],x,x
CC1O[C@@H](O[C@H](C)CC[C@@H](C)O[C@H]2OC(C)[C@@H](O)C[C@H]2O)C(O)C[C@H]1O (stereo partly drawn),4%,x,-1%,x,0%,-6%
CN(C)c1ccc(NC(=O)c2ccc(Cn3cc([N+](=O)[O-])cn3)cc2)cc1,1%,-1%,12µM*,-10%,15%,29%
CN(C)c1nc(SCc2ccc(Cl)cc2)nc2c1CCCC2,-4%,1%,4%,-17%,0%,1%
O=C(c1ccccc1)c1cnc(-c2ccc(Cl)cc2)s1,2.6µM*,u,0.34µM*,u,0.35µM*,0.32µM*
CN(CC(=O)Nc1ccccc1Br)C(=O)CNC(=O)c1ccco1,3%,x,-2%,x,0%,-3%
COc1ccc(CCNc2cc(C)nc3c(-c4ccccc4)cnn23)cc1OC,-5%,0%,-7%,-29%,0%,-1%
O=C(/C=C/c1ccc2c(c1)OCO2)Nc1nc(-c2ccc(F)cc2F)cs1,8%,1%,1%,-82%,-7%,-12%
Cc1cc(O)c(/C=N/Nc2cccc(Cl)c2)c(=O)o1,10%,-1%,15µM*,-24%,19%,1%
CN(CC(=O)NCCc1ccc(S(N)(=O)=O)cc1)CC(=O)Nc1cccc(F)c1,-2%,x,5%,x,2%,-3%
Cc1ccnc(NS(=O)(=O)c2ccc(NC(=O)c3ccc(S(=O)(=O)N4CC(C)OC(C)C4)cc3)cc2)n1 (stereo not drawn),0%,2%,-6%,13%,-3%,-2%
CC(OC(=O)CNC(=O)c1cccs1)C(=O)Nc1ccc(S(N)(=O)=O)cc1 (stereo not drawn),-4%,x,0%,x,10%,-3%
Cc1ccc(F)cc1NC(=O)CCc1c(C)nn(-c2ccc(N3CCOCC3)nn2)c1C,x,x,-15%,x,x,x
O=C(COc1cccc(NC(=O)c2ccco2)c1)c1ccccc1,0%,-6%,17µM*,-32%,7%,10%
O=C(N/N=C/c1cn(-c2ccccc2)nc1-c1cc2ccccc2o1)c1cccnc1,u,-5%,2.1µM*,4µM*,u,u
O=C(COc1ccc2ccccc2c1Br)N1CCCCC1,18µM*,x,15µM*,x,4%,u
O=C(O)CN1C(=O)/C(=C/c2ccsc2)SC1=S,1%,-1%,19µM*,-12%,-4%,1%
Cc1nc2ccc(C(=O)OCc3ccccc3Br)cc2nc1C,u,-8%,12µM*,8%,3.2µM*,1.1µM*
O=C(Nc1ccc(Oc2ccsc2C(=O)O)cc1)c1ccccc1F,6%,x,17µM*,x,18%,-1%
O=C1N=C(N2CCN(Cc3ccccc3)CC2)S/C1=C/c1cccs1,0%,x,9.5µM*,x,20%,27%
CCOc1ccc(CNC(=O)c2ccc(NC(=O)c3nsc4ccccc34)cc2)cc1,x,x,7.6µM*,x,x,x
Cc1ccc(S(=O)(=O)CCC(=O)OCC(=O)NC(C)c2ccccc2)cc1 (stereo not drawn),-3%,x,1%,x,-4%,-1%
SMILES,ELG1 genotoxic,Luc counter,FLuc modulator,SMN2 splice up,NPC1 prom act,Rab9 promoter act
O=C(Nc1ccc2oc(-c3cccnc3)nc2c1)c1cccnc1,3%,3%,u,-10%,12%,17%
O=C(NCc1ccco1)c1ccc(C(F)(F)F)cc1,6%,2%,-1%,-6%,-2%,1%
Cc1ccnc(NC(=O)c2ccc3c(c2)S(=O)(=O)c2ccccc2C3=O)c1,7%,x,15µM*,x,u,24%
N#Cc1ccc(N2Cc3ccccc3C2=NC(=O)c2cccnc2Cl)cc1,10%,-16%,u,46%,19%,u
Cc1csc(NC(=O)CCCNC(=O)c2ccc(Cl)cc2)n1,3%,x,-12%,x,0%,-2%
O=C(NC(=S)Nc1ccc(N2CCOCC2)cc1)c1cccs1,9%,-3%,24µM*,x,u,0.79µM*
COc1ccc2c(c1)O[C@@H](c1cccc(C(F)(F)F)c1)[C@H](OC(=O)N[C@H](C)C1CCCCC1)C2=O,x,-1%,x,8%,x,x
Clc1ccccc1-c1nnc(COc2ccccc2)o1,x,x,21µM*,13µM*,x,x
Fc1cc(Br)ccc1COc1ccc(-c2nnco2)cc1,u,x,u,x,2.5µM*,2.5µM*
Cc1ccc(OCCOc2ccc(Cl)cc2Cl)c([N+](=O)[O-])n1,u,0%,17µM*,-14%[1.84 µM],u,27%
COc1ccc(Cl)c2c1[nH]c1nc(SCc3cccnc3)nnc12,14%,-4%,1%,1%,2%,-3%
COc1ccc(C(=O)Nn2c(SCC(=O)c3ccc(Cl)cc3)nc3ccccc3c2=O)cc1,u,-21%,4.8µM*,-88%,0.45µM*,0.5µM*
COC(=O)CSc1nnc(-c2sc3ccccc3c2Cl)o1,-2%,-4%,5.4µM*,-10%,-6%,4%
COc1ccc(/C=N/NC(=O)c2sccc2OCc2ccc(F)cc2)cc1OC,0%,1%,13µM*,-11%,-8%,-1%
O=C(COc1ccc(Cl)cc1Cl)NC(=O)N1CCCCC1,2.9µM*,-8%,3.4µM*,2.2µM*,25%,u
COc1ccc(C2CC2/C(=N/OC(=O)c2cccs2)c2ccccc2)cc1 (stereo not drawn),u,-2%,12µM*,u,u,u
C=CCSc1cc(C)nc2c(-c3ccccc3)cnn12,u,x,3.4µM*,x,21%,3.5µM*
CC(CNC(=O)c1cc(COc2ccc3ncccc3c2)on1)c1ccccc1 (stereo not drawn),-19%,x,-17%,x,-12%,-17%
COc1ccccc1C(=O)Nc1ccc2c3c(cccc13)CC2,12%,-6%,5.4µM*,x,u,u
CC(C)Sc1nnc(NC(=O)c2ccco2)s1,u,-11%,17µM*,x,u,u
CC(C)CCNC(=O)C1CCN(c2nc3ccccc3o2)CC1,-7%,-2%,-2%,-31%,1%,-1%
CCSc1nnc(NC(=O)/C=C/c2ccco2)s1,u,0%,-8%,11µM*,u,4µM*
C#CCOCCOCCOCCNc1nc(N2CCN(C(=O)[C@H](CCCCN)n3cc(CN)nn3)CC2)nc(N2CCN(C(=O)[C@H](CCCN=C(N)N)n3cc(C(N)[C@H](C)CC)nn3)CC2)n1 (stereo partly drawn),3%,x,x,x,x,x
